Data: the supplement of paper PMC7801607

Columns and labels:
CHO = test: % viability of CHO cells (MTT); higher = less toxic; details: 48 h
Summary of the method: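 Viability was given as a percentage of untreated cells and measured colorimetrically by the tetrazolium (MTT) assay. Before this, CHO cells at 10^6 cells/well in 200 µL attached overnight, then received fresh medium containing compound at 2 or 20 µM for 48 h.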

HepG2-A16-CD81 = test: % inhibition of HepG2 viability (CellTiter-Glo); higher = more toxic; details: 5 µM
[1] = test system: Plasmodium falciparum NF54 stage IV/V gametocytes; test: % inhibition of gametocyte viability (PrestoBlue); higher = more inhibition; details: 48 h
Summary of the method: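 Values are percent inhibition of gametocyte viability, normalised to vehicle and kill controls in a single run. Stage IV/V NF54 gametocytes (2% gametocytaemia, 5% haematocrit, 100 µL/well) were held with compound at 1 or 5 µM for 48 h at 37 °C, stationary and hypoxic. Viability was read as 612 nm fluorescence on 70 µL of supernatant after a 2 h incubation with 10 µL PrestoBlue.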

[2] = test system: Plasmodium falciparum NF54 asexual blood stage; test: % inhibition of asexual blood stage proliferation (pLDH); higher = more inhibition; details: 72 h
Summary of the method: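 Using 96-well plates, the screen was run twice on separate occasions with Plasmodium falciparum NF54 ring-stage cultures at 1% haematocrit and 2% parasitaemia. Each culture was exposed to compound at 2 or 20 µM for 72 h at 37 °C under a gas mix of 4% CO2, 3% O2 and 93% N2. After incubation, the parasite lactate dehydrogenase assay was read colorimetrically at 620 nm. From this readout, percent inhibition of asexual proliferation was derived against control wells.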

[3] = test system: Plasmodium falciparum NF54 stage IV/V gametocytes; test: % inhibition of gametocyte viability (ATP bioluminescence); higher = more inhibition; details: 24 h
Summary of the method: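 Viability of stage IV/V NF54 gametocytes is given as percent inhibition, normalised to control wells in a single run. Gametocytes enriched on density gradients were seeded at 30,000 per well in 96-well plates with compound at 1 or 5 µM and held at 37 °C for 24 h. ATP was then read with the Promega BacTiter Glo bioluminescence system.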

[4] = test system: Plasmodium falciparum NF54 stage IV/V gametocytes; test: % inhibition of gametocyte viability (luciferase reporter); higher = more inhibition; details: 48 h
Summary of the method: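 Percent inhibition came from luminescence and was normalised to controls in a single run. Gametocytes (stage IV/V, NF54-Pfs16-GFP-Luc line, 2% gametocytaemia, 2% haematocrit) were treated with compound at 1 or 5 µM and incubated for 48 h at 37 °C without agitation under hypoxia. Readings used 30 µL lysate with 30 µL Promega luciferin substrate on a GloMax-Multi+ reader, integrating for 10 s.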

[5] = test system: Plasmodium berghei ANKA liver stage in HepG2-A16-CD81; test: % inhibition of liver stage parasite viability (luciferase); higher = more inhibition; details: 5 µM; 48 h
Method: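 Single-concentration screen of the MMV Pandemic Response Box. P. falciparum NF54 asexual blood stages: pLDH assay, 72 h at 37 °C, 2 and 20 µM, n=2. Stage IV/V gametocytes (NF54): luciferase reporter (NF54-Pfs16-GFP-Luc, 48 h), ATP bioluminescence (24 h) and PrestoBlue (48 h) at 1 and 5 µM, n=1. P. berghei liver stage (luciferase in HepG2-A16-CD81, 48 h post infection) at 5 µM, n=4. All normalised to DMSO and kill controls as % inhibition.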
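Wherever % inhibition of HepG2 viability (CellTiter-Glo) is given: HepG2-A16-CD81 hepatoma cells plated as in the liver-stage assay but without sporozoites, with DMSO wells as negative and 25 µM puromycin as positive control.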

SMILES | % viability of CHO cells (CHO; 2 µM) [%] | % viability of CHO cells (CHO; 20 µM) [%] | % inhibition of HepG2 viability (HepG2-A16-CD81) [%] | % inhibition of gametocyte viability ([1]; 1 µM) [%] | % inhibition of gametocyte viability ([1]; 5 µM) [%] | % inhibition of asexual blood stage proliferation ([2]; 2 µM) [%] | % inhibition of asexual blood stage proliferation ([2]; 20 µM) [%] | % inhibition of gametocyte viability ([3]; 1 µM) [%] | % inhibition of gametocyte viability ([3]; 5 µM) [%] | % inhibition of gametocyte viability ([4]; 1 µM) [%] | % inhibition of gametocyte viability ([4]; 5 µM) [%] | % inhibition of liver stage parasite viability [5] [%]
c1cc(CN2CCCNCCNCCCNCC2)ccc1CN1CCCNCCNCCCNCC1 | 104 | 109 | -0.261 | 7.81 | 31 | 16.7 | 34.9 | 6.22 | < 0 | < 0 | < 0 | 1.46
C[C@@H](NC(=O)c1ccccc1-c1ccccc1)B(O)O | 84 | 94 | 7.46 | 10.1 | 30.5 | -8.74 | -3.48 | 3.08 | < 0 | < 0 | < 0 | 19.8
O=P(O)(O)C(CCCc1cccc(Oc2ccccc2)c1)S(=O)(=O)O (stereo not drawn) | 113 | 109 | -5.33 | 12.4 | 30.6 | 34.7 | 69.9 | < 0 | < 0 | < 0 | 3 | 9.62
CSc1ccc2c(c1)C(N1CCN(C)CC1)Cc1ccccc1S2 (stereo not drawn) | 90.7 | 137 | -7.96 | < 0 | < 0 | 26.2 | 73.7 | 20.9 | 44.2 | 1.22 | 4.12 | 23
O=C(O)C[C@H]1CC[C@H](c2ccc(-c3ccc(Nc4ccc(C(F)(F)F)nc4)cn3)cc2)CC1 | 115 | 77.1 | 4.22 | 24.3 | 3.88 | 24.2 | 39.5 | 7.64 | 6.34 | < 0 | < 0 | 39.5
C[C@H]1[C@@H](c2cccc(C(F)(F)F)c2)OC(=O)N1C(=O)NCc1cncc2ccccc12 | 93.8 | 118 | 12.1 | < 0 | 27.7 | -2.37 | 30.8 | < 0 | < 0 | < 0 | < 0 | 63.9
Nc1nc(O)c2ncn(COCCO)c2n1 | 98.5 | 121 | 1.64 | < 0 | 15.7 | 21.3 | 31.7 | < 0 | < 0 | < 0 | < 0 | 26.7
CC[C@@]1(O)C(=O)OCc2c1cc1n(c2=O)Cc2cc3c([N+](=O)[O-])cccc3nc2-1 | 128 | 99.3 | 65.7 | < 0 | < 0 | 10.9 | 66.6 | 5.04 | < 0 | < 0 | < 0 | 62.8
O=C(Nc1nnc(-c2ccc(Cl)cc2)o1)c1ccc(F)cc1 | 94.3 | 106 | -1.68 | < 0 | 0.779 | 23.1 | -13.5 | < 0 | < 0 | < 0 | 1.27 | 63.4
